Common to all, as to assay: NCI-60 one-dose screen, 48 h (100 = growth as untreated, 0 = no growth, -100 = all killed)
Holding throughout (conditions): 10 µM unless noted

Assay [1] has as its system EKVX NSCLC.
In assay [2] the test system is SN12C renal.
Assay [3] relates to UO-31 renal.
In assay [4] the test system is TK-10 renal.
Assay [5] has as its system ACHN renal.
Assay [6] relates to CAKI-1 renal.
In assay [7] the test system is A498 renal.
The subject of assay [8] is CCRF-CEM leukemia.
In assay [9] the test system is MOLT-4 leukemia.
Assay [10] relates to SR leukemia.
In assay [11] the test system is RPMI-8226 leukemia.
Assay [12] concerns OVCAR-8 ovarian.
Assay [13] concerns OVCAR-5 ovarian.
Assay [14] relates to OVCAR-4 ovarian.
The subject of assay [15] is SK-OV-3 ovarian.
The test system of assay [16] is IGROV1 ovarian.
Assay [17] deals with OVCAR-3 ovarian.
Assay [18] has as its system HS 578T breast.
Assay [19] relates to NCI/ADR-RES ovarian.

About 83,000 compounds went through this panel and 20% of them were active in at least one assay; those are over-represented in the sample as a whole.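 Single-dose data. Exposure time 48 hours. Values below 10 considered active.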 Unmarked numbers belong to inactive results. The source made the active and inactive calls.

Consider eight compounds from PubChem BioAssay (NCI).

In the case of `CCN(CC)CCC(=O)c1ccc(OC)c2ccccc12`, the growth in [1] was 94%; in [2], 106%; in assay [3] it was 62.3%; in assay [4], 60.1%; in [5], 105%; in [6], 88.7%. Also, the growth in [7] is 124%; in [8], 18.7%; in assay [9], 29.1%; in [10] it was -6.8% (active); in assay [11], 8.95% (active); in assay [12], 89.6%. Moreover, the growth in [13] was 91.1%; in [14] it was 98.4%; in [15], 98.3%; in [16], 91.6%; in assay [17], 109%; in assay [18], 95.9%. In assay [19], the growth was 98.8%.

As for `COc1cc(-c2nc3ccccc3s2)ccc1NC(=O)COc1ccc(Cl)cc1`, the growth is 57.4% in [1]; 58.6% in assay [2]; 47.3% in [3]; 35.6% in [4]; 40% in assay [5]; 6.38% (active) in [6]. Moreover, the growth in [7] was 97.3%; in [8] it was 98.5%; in assay [9] it was 86%; in assay [10], 83.6%; in assay [11] it was 63.5%; in [12] it was -3.09% (active). Further, the growth in [13] was 61.8%; in assay [14], 6.47% (active); in assay [15], 87.1%; in assay [16], 24.6%; in [17] it was 42.4%; in assay [18] it was 44.7%. For the same compound, in assay [19], the growth was 33.2%.

On to `CCOc1ccc(Nc2nc(-c3c(C)nc4ncccn34)cs2)cc1`, for which the growth is 14.3% in assay [2]; 33.9% in [3]; 54.1% in assay [4]; 20.5% in [5]; 34.1% in assay [6]; -17.2% (active) in assay [7]. Also, the growth in [8] was -4.93% (active); in assay [9], 8.54% (active); in assay [10], 6.09% (active); in assay [11], -9.92% (active); in [12], 16.5%; in assay [13] it was 20.7%. The growth in [14] is 39.6%; in assay [15], 3.86% (active); in assay [16] it was 33.7%; in assay [17], -20.9% (active); in assay [18] it was 34.1%.

As to `CNC(=O)c1cc(Oc2ccc3nc(NC(=O)Nc4ccc(N5CCC(N(C)C)CC5)cc4)sc3c2)ccn1`, the growth in [1] is 115%; in assay [2], 92.3%; in [3] it was 87.7%; in assay [4] it was 115%; in assay [5], 74.1%; in assay [6] it was 90.1%. The growth was 81.6% in assay [7]; 66.5% in assay [8]; 61.4% in assay [9]; 0.621% (active) in [10]; 74.2% in [11]; 89.3% in assay [12]. The growth in assay [13] was 114%; in assay [14] it was 80.7%; in assay [15] it was 102%; in [16], 89%; in [17] it was 90.1%; in assay [18], 80.9%. For the same compound, in [19], the growth is 110%.

Regarding `COc1ccc(C(=O)/C=C/c2c(Cl)c3c(c(OC)c2Cl)OCC(=O)N3)cc1`, the growth was 27.8% in assay [2]; 56.7% in assay [3]; 57.3% in [4]; 41.8% in [5]; 20.2% in assay [6]; 83.5% in assay [7]. Further, the growth in assay [8] is 5.04% (active); in assay [9], 0.538% (active); in [10] it was 3.68% (active); in assay [11], 3.79% (active); in [12] it was 6.16% (active); in [13], 76.8%. The growth was 47.2% in assay [14]; 77.9% in [15]; 63.1% in assay [16]; 10.9% in assay [17]; 39.4% in [18]; 19.4% in assay [19].

For the compound `COc1ccc2[nH]c(=O)c(/C=C/C(=O)c3ccc(Nc4nccc(-c5ccc6ccccc6c5)n4)cc3)cc2c1`, the growth in assay [1] is 107%; in assay [2], 94.5%; in assay [3], 93.2%; in assay [4], 103%; in assay [5] it was 103%; in [6], 98%. The growth was 89.7% in assay [7]; 86.4% in assay [8]; 101% in assay [9]; 105% in [11]; 100% in assay [12]; 104% in assay [13]. The growth in [14] was 131%; in assay [15], 105%; in assay [16], 98.9%; in assay [17] it was 105%; in assay [18], 98.8%; in assay [19], 99.2%.

Turning to `C=C1CC2(OC1=O)C(=O)N(CCCCCCCN1C(=O)C3(CC(=C)C(=O)O3)c3ccccc31)c1ccccc12` (configuration not stated), the growth in [1] is 88.4%; in assay [2], -50.9% (active); in [3], -24.6% (active); in assay [4] it was 45.2%; in [5], 15.8%; in assay [6] it was 40.3%. In addition, the growth in [7] is 53.5%; in assay [8], -14.8% (active); in assay [9], 3.14% (active); in [10], 3.28% (active); in assay [11] it was -28.1% (active); in assay [12], 9.09% (active). The growth in assay [13] was 45.1%; in assay [14] it was 10.2%; in assay [15] it was 112%; in assay [16], 10.5%; in assay [17] it was 3.44% (active); in assay [18] it was 62.3%. In assay [19], the growth is 32.6%.

For `O=C1/C(=C/c2ccc(Cl)cc2Cl)CN(S(=O)(=O)c2ccccc2)C/C1=C\c1ccc(Cl)cc1Cl`, the growth was -47.5% (active) in [2]; -61.4% (active) in [3]; -22.2% (active) in assay [4]; 2.01% (active) in [5]; -66.1% (active) in [6]; 76.4% in assay [7]. Moreover, the growth in assay [8] was -13.2% (active); in [9], 3.37% (active); in assay [10], -11.6% (active); in [11] it was -21.9% (active); in [12], 13.6%; in assay [13] it was -3.2% (active). In addition, the growth is 22.6% in [14]; 44.7% in [15]; -24.3% (active) in assay [16]; -36.4% (active) in assay [17]; 37.9% in assay [18]; 20.5% in assay [19].
